Screening data (PubChem)
Rows were chosen to be rich in hits. Some 5.8% of all compounds tested hit in one or more screens of this group.
TRPV1 PAM: enhances activation of the human vanilloid receptor TRPV1; Q8NER1; TRPV1-expressing cells, Fluo-8 calcium influx, capsaicin EC20 potentiation; potentiation, % at 8.33 µM; actives 0.02% (n = 320,000); in the data active means potentiation above about 80%; inconclusive means between about 30% and that limit; further: 0% is about no effect
Target sequence (Q8NER1 whole entry, looked up): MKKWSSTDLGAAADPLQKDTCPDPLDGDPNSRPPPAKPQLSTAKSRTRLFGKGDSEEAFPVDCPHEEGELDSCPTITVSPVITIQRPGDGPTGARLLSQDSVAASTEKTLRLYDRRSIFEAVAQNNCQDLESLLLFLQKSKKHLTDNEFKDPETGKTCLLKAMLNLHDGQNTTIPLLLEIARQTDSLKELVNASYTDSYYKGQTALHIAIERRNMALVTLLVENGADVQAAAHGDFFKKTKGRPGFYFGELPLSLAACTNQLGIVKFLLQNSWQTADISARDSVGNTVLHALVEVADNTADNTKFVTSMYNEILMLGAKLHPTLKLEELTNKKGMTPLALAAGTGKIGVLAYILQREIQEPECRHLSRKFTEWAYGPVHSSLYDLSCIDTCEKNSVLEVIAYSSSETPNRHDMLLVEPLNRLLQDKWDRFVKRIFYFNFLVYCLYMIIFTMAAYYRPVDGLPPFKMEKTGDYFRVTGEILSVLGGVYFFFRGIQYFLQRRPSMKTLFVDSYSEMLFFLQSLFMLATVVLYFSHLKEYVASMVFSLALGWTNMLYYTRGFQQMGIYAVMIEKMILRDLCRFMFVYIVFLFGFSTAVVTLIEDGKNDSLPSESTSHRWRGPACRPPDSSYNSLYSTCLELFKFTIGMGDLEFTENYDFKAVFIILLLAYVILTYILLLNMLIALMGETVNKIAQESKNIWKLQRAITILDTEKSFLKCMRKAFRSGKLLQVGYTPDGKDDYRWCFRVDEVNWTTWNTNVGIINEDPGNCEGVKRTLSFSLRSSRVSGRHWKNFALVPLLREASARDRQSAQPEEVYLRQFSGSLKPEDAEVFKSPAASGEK
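Fluo-8 calcium influx in TRPV1-expressing cells, kinetic read (ex 480/em 520 nm). Compound added and read 3 min for agonist activity, followed by capsaicin at EC20 final and 2 min further read for enhancement.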
uPA surface inh: inhibitors of cell surface uPA generation. actives 0.31% (n = 330,000). cell surface uPA generation assay, qHTS. Potency, µM (highest dose often 38.3 µM), for inactives: at the top dose activity change, negative = inhibition, most hits filed as inhibitors; active means well fitted inhibition curve with a large enough effect; inconclusive means small, poorly fitted or top-dose-only effect; inactive means no such curve, though single readings can be large or run the other way; tested in mouse RAW 264.7 cells; further: potency means the concentration at half of the fitted maximal effect; on the % scale 0 is the no-effect control and ±100 the full control effect; nearly all actives have a fitted effect of over 55% in size
TRPV1 ag: agonists of human vanilloid receptor 1 (TRPV1); AID 540275; Q8NER1; actives 0.19% (n = 320,000); activation, % at 8.33 µM; TRPV1-expressing cells, Fluo-8 calcium influx, agonist mode; in the data active means activation above about 80%; inconclusive means between about 30% and that limit; further: 0% is about no effect
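Fluo-8 calcium influx in TRPV1-expressing cells, kinetic read (ex 480/em 520 nm). Compound added and read 3 min for agonist activity, followed by capsaicin at EC20 final and 2 min further read for enhancement.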
RORg inh: ROR gamma (mouse) transcription inhibition; Potency, µM (series often up to 53.6 µM), without a hit: at the highest dose activity change, negative = inhibition, usual class: inhibitors; Drosophila S2 Gal4-RORgamma UAS-luciferase reporter, 20 h; AID 2551; P51450; actives 5.4% (n = 310,000); further: potency means the concentration at half of the fitted maximal effect; on the % scale 0 is the no-effect control and ±100 the full control effect; nearly all actives have a fitted effect of over 60% in size
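Luciferase reporter read in Schneider cells carrying Gal4-RORγ (mouse) and UAS-Photinus luciferase; cells given compound 1 h before 700 uM copper sulfate induction, then incubated 20 h at ambient temperature.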
VP16 counter: counter-screen for ROR gamma inhibitors: Gal4-VP16 reporter | Potency, µM (series often up to 53.6 µM), for the others: at the highest dose activity, negative = inhibition, most hits filed as inhibitors | Drosophila S2 Gal4-VP16 UAS-luciferase, luminescence, 20 h | AID 2546 | actives 3.5% (n = 310,000);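 further: Gal4-VP16 expression switched on by copper sulfate through the metallothionein promoter; potency means the concentration at half of the fitted maximal effect; on the % scale 0 is the no-effect control and ±100 the full control effect; nearly all actives have a fitted effect of over 50% in size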
* = called active by the depositor; ? = inconclusive; / = no result shown; [ ] = dose if it differs, or a comment. Unless noted, the call rests on the fitted dose curve; in most records, active means well fitted curve in the direction sought with a large enough effect; inconclusive means small, poorly fitted or top-dose-only effect, or another doubt; inactive means no such curve, though single readings can be large; an effect the other way counts as inactive or inconclusive.

SMILES	TRPV1 PAM	uPA surface inh	TRPV1 ag	RORg inh	VP16 counter
C=CCn1c(-c2cc(Cl)ccc2OC)n[nH]c1=S	7	8%	0	11µM*	18µM*
COc1ccc(-n2c(-c3ccccc3)nnc2-c2ccc(Cl)cc2)cc1	-4	15%	10	9%	-12%
COc1ccc(-c2cc(C(F)(F)F)nc(S(=O)(=O)CCCC(=O)Nc3cccc(O)c3)n2)cc1OC	-13	-1%	16	10µM*	11µM*
O=C(NCc1ccccc1)[C@@H]1C[C@H]1[C@@H](NP(=O)(c1ccccc1)c1ccccc1)c1ccccc1	-2	-12%	91*	29%	5%
O=C(Nc1nc2c(cc3c4c(cccc42)CC3)s1)c1ccccc1Cl	4	8%	-1	5µM*	-26%
NC(=S)N=Nc1c(O)n(CC(=O)Nc2ccccc2)c2ccccc12	-5	-12%	-1	?	-15%
CCCCNC(=S)NCc1ccc2[nH]c(C)cc2c1	5	-11%	17	10µM*	?
C/C(=N\Nc1ccc(Cl)c(C(=O)O)c1)c1ccccn1	10	-3%	1	?	22%
COC(=O)CN1C(=O)[C@@H]2[C@H](C1=O)[C@@H]1CC(C(=O)OC)=C[C@@H](C(=O)OC)C3C1=C(C(=O)[C@]3(C)NC(=O)c1ccccc1)[C@@H]2C (stereo partly drawn)	/	/	/	-9%	-15%
COc1cc(C(=O)Nc2nnc(C3=COCCO3)o2)cc(OC)c1OC	10	2%	-1	2.5µM*	2.8µM*
CN(C)c1ccc(/C=N/Nc2nc3ccccc3o2)cc1	5	-11%	-6	6.3µM*	11µM*
CC(C)NC(=O)Nc1cccc2c1O[C@H](CN(C)C(=O)Nc1ccccc1)[C@@H](C)CN([C@H](C)CO)C2=O	/	-9%	/	/	/
Cc1onc(-c2ccc(Cl)cc2)c1-c1ccnn1S(=O)(=O)c1cccc(C(F)(F)F)c1	-1	6%	17	?	5%
CCOc1ccc(-c2[nH]ncc2-c2csc(C)n2)c(O)c1	8	-6%	1	?	?
C=CCN(C(=O)CCC(=O)Nc1cc(C)on1)C(C(=O)NC1CCCC1)c1ccc(Cl)cc1 (stereo not drawn)	8	3%	5	15%	-1%
CC(O)CCCCCCC/C=C/C=C/C(N)=O (stereo not drawn)	/	/	/	0%[10 µM]	-5%[10 µM]
CCN(CC)CC(=O)Nc1nc(-c2ccc(Cl)cc2)cs1	-15	-1%	27	8.9µM*	20µM*
CCOC(=O)NNC1CC(=O)N(c2ccc(OC)cc2)C1=O (stereo not drawn)	-12	/	0	-8%	-9%
COc1ccc(C/C(O)=C(\C#N)c2nc3ccccc3[nH]2)cc1OC	?	3%	3	11µM*	-20%
COc1ccc(Oc2ccc(/C=C/C(=O)c3ccc(O)cc3)cc2[N+](=O)[O-])cc1	6	-10%	-1	?	?
O=C1Cc2ccccc2C(c2ccc(Cl)cc2)N1 (stereo not drawn)	-2	0%	4	1%	3%
Cc1nn(-c2ccccc2)c(C)c1/C=N/n1c(-c2ccc(Cl)cc2)n[nH]c1=S	-7	3%	-1	13µM*	8.9µM*
CC(C)N(C(=O)CSc1nc2ccccc2n1-c1ccccc1)C(C)C	-20	/	?	11µM*	?
C=CCSc1n[nH]c(-c2ccc(OCCC)cc2)n1	-3	/	9	10µM*	?
CC1=NN(C(N)=S)C(=O)C1N=Nc1ccccc1Cl (stereo not drawn)	13	-6%	-2	0.63µM*	1µM*
SMILES	TRPV1 PAM	uPA surface inh	TRPV1 ag	RORg inh	VP16 counter
CC(=O)NC(c1cccc([N+](=O)[O-])c1)c1ccc2cccnc2c1O (stereo not drawn)	1	-13%	-6	1.4µM*	2µM*
C/C(CC(=O)N1CCN(C=O)CC1)=N\NC(=O)c1ccc([N+](=O)[O-])cc1	0	11%	-3	8.9µM*	?
CC(=O)Nc1ccc2nc(-c3ccccn3)[nH]c2c1	-4	-9%	2	10µM*	-24%
CC(C)Sc1n[nH]c2nc3c(c(=O)n12)C1(CCCC1)Cc1ccccc1-3	2	/	2	11µM*	-10%
COc1ccc2nc(NC(=O)c3sc4nc(C)cc(C)c4c3N)sc2c1	-1	?	2	0.04µM*	?
COc1ccc(/C=C/C(=O)Nc2cccc(C(C)=O)c2)cc1	-22	-4%	?	3.2µM*	6.3µM*
CC(N)=Nc1ccc([N+](=O)[O-])cc1	4	1%	-5	-3%	-3%
c1ccc2sc(NCC3CCCO3)nc2c1 (stereo not drawn)	-3	-3%	6	-42%	-8%
Cc1ccc(NC(=O)COC(=O)c2sccc2C)cc1S(=O)(=O)N1CCOCC1	-4	-6%	0	?	19%
Cc1ccccc1OCCn1cc(C(=S)N2CCCC2)c2ccccc21	/	-6%	/	/	/
Cc1ccccc1OC1C=CC(C#Cc2ccc(Br)cc2)OC1CO (stereo not drawn)	/	/	/	1%[10 µM]	-6%[10 µM]
COc1cccc(-n2c([S-])c(C(=O)Nc3ccc(S(=O)(=O)N4CCOCC4)cc3)[n+]3cc(C(N)=O)ccc23)c1	-3	1%	-1	12%	-5%
COc1ccc(-c2csc(Nc3ncccc3C)n2)cc1	13	1%	-1	?	6%
O=C(/C=C/c1ccccc1)c1ccc(O)cc1O	/	/	/	2.8µM*	?
COc1ccccc1C(=O)NCC(=O)N1CC=C(c2ccccc2)CC1	-4	0%	14	/	/
Cc1ccc(S(=O)(=O)N2CCN(C(=O)CSc3nccn3C)CC2)cc1	8	-2%	0	0%	3%
Cc1ccc(C(=O)OCC(=O)c2cc(C)n(CC3CCCO3)c2C)cc1 (stereo not drawn)	-14	-3%	?	?	3%[10 µM]
CN1C(=O)[C@@H]2[C@H](C1=O)[C@@H]1C(=O)Nc3ccccc3C(=O)N1[C@@H]2c1ccc(Br)cc1	-17	3%	-3	/	/
COc1ccc(C2=NN(C(=O)C(O)c3ccccc3)C(O)(C(F)(F)F)C2)cc1 (stereo not drawn)	19	-6%	-2	7%	-5%
CC1=C(C)/C(=N/OC(=O)c2cccc([N+](=O)[O-])c2)C=CC1=O	3	-12%	-5	3.5µM*	3.5µM*
CC1CCCN(c2ccc([N+](=O)[O-])cc2C(=O)c2ccccc2)C1 (stereo not drawn)	-9	0.16µM*	23	-2%	?
CCOc1cc(-c2nccc3cc(OC)c(OC)cc23)cc(OCC)c1OCC	-12	-3%	?	8.9µM*	5.6µM*
CCOC(=O)C1=C(c2ccccc2)NC(=S)NC1c1ccc(C)c([N+](=O)[O-])c1 (stereo not drawn)	-21	6%	17	?	11µM*
FC(F)(F)c1ccccc1-c1nc(Nc2ccncc2)c2ccccc2n1	/	/	/	11µM*	?
CCOc1ccccc1/C=N/Nc1nc(C)cc(=O)[nH]1	1	0%	-2	-2%	1%
